Measurements from PubChem BioAssay (Tox21).
Records with an inconclusive call do not appear. Where a call stands in place of a potency, no number is given. Calls of active or inactive are those of the source. The call rests on the fitted dose curve. Starred links: 1 amine or outer side, 2 acyl side, 3 side chain; linkers in the order of their positions; H or OH if unused. Positions of bridges follow the written chain, without caps; N, C: chain ends. Non-standard residues stand in square brackets, D forms with d. Residues, ends and D or L forms follow the SMILES beside them. *: point of attachment. X5 = NC1=N[C@@H]([C@H](N[*:1])C(=O)[*:2])C[C@H](O)N1; ΔAla(Z-3-ureido) = NC(=O)N/C=C(\N)C(=O)O; β3hOrn = NCCC[C@H](N)CC(=O)*; Orn = NCCC[C@H](N)C(=O)O; Dap = NC[C@H](N)C(=O)O; Mpa = O=C(O)CCS

experiment: qHTS assay for small molecule disruptors of the mitochondrial membrane potential - cell viability (AID 720634); conditions: HepG2 viability, ATP luminescence (CellTiter-Glo), 1 h; series mostly up to 83.2 µM;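 further: human HepG2 liver cancer cells; nearly all actives have a fitted effect of over 20% in size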
Procedure, shortened: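 Luminescence from CellTiter-Glo (ATP content) gave viability in HepG2 cells, read in the same wells as the MMP dye assay after 1 hr compound exposure at 37 C.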

| Compound | Potency |
| --- | --- |
| COCC1=C(C(=O)OC(C)OC(=O)OC(C)C)N2C(=O)[C@@H](NC(=O)/C(=N\OC)c3csc(N)n3)[C@H]2SC1 (some centres undefined) | inactive |
| CO[C@@H]1[C@@H](O[C@@H]2O[C@H](C)[C@@H](O[C@H]3C[C@@](C)(O)[C@@H](OC(=O)CC(C)C)[C@H](C)O3)[C@H](N(C)C)[C@H]2O)[C@@H](CC=O)C[C@@H](C)[C@@H](O)/C=C/C=C/C[C@@H](C)OC(=O)C[C@H]1O | inactive |
| CC(=O)O[C@H]1C[C@@H]2CC[C@@H]3[C@H](CC[C@@]4(C)[C@H]3C[C@H](N3CC[N+](C)(C)CC3)[C@@H]4OC(C)=O)[C@@]2(C)C[C@@H]1N1CC[N+](C)(C)CC1 | inactive |
| NCCC[C@H](N)CC(=O)N[C@H]1CNC(=O)[C@H]([C@H]2C[C@H](O)NC(N)=N2)NC(=O)/C(=C/NC(N)=O)NC(=O)[C@H](CO)NC(=O)[C@H](CO)NC1=O (β3hOrn-[Dap]SS[ΔAla(Z-3-ureido)][X5]; lactam 1-C) | inactive |
| CCOc1ccc(C[C@H]2NC(=O)CCSSC[C@@H](C(=O)N3CCC[C@H]3C(=O)N[C@@H](CCCN)C(=O)NCC(N)=O)NC(=O)[C@H](CC(N)=O)NC(=O)[C@H]([C@@H](C)O)NC(=O)[C@H]([C@@H](C)CC)NC2=O)cc1 ([Mpa][dY](Et)ITNCP[Orn]G-NH2; disulfide 1-6) | inactive |
| O=P(O)(O)C(O)(Cc1cnc2ccccn12)P(=O)(O)O | inactive |
| OCC(O)COc1ccc(Cl)cc1 (centres undefined) | inactive |
| CCCCCCCCCCCCCCCC(=O)OC[C@@H](NC(=O)C(Cl)Cl)[C@H](O)c1ccc([N+](=O)[O-])cc1 | inactive |
| NC(=O)Oc1ccc(Cc2ccccc2)cc1 | inactive |
| CCCC(CCC)C(N)=O | inactive |
| CC1CC(OC(=O)C(O)c2ccccc2)CC(C)(C)C1 (centres undefined) | inactive |
| OC(CN1CCCCC1)c1cc(-c2ccccc2)on1 (centres undefined) | inactive |
| CCC(c1ccccc1)c1noc(CCN(CC)CC)n1 (centres undefined) | inactive |
| O=S(O)CNc1ccc(S(=O)(=O)c2ccc(NCS(=O)O)cc2)cc1 | inactive |
| C=CCN1CCCC1CNC(=O)c1cc(S(N)(=O)=O)cc(OC)c1OC (centres undefined) | inactive |
| CCCCCCCCCCCCCCCCCC(=O)OCCO | inactive |
| CCCCCCCCCCCCCCCCCCCCCC(=O)Nc1ccn([C@@H]2O[C@H](CO)[C@@H](O)[C@@H]2O)c(=O)n1 | inactive |
| CCCCOC(=O)C(=O)Nc1cccc(-c2nn[nH]n2)c1 | inactive |
| CCOC(=O)[C@H](CCc1ccccc1)N[C@H]1CCCN2CCC[C@@H](C(=O)O)N2C1=O | inactive |
| CC(C)CN(C[C@@H](O)[C@H](Cc1ccccc1)NC(=O)O[C@@H]1CCOC1)S(=O)(=O)c1ccc(N)cc1 | inactive |

| Compound | Potency |
| --- | --- |
| O.O=C([O-])CC([S-])C(=O)[O-].[Au+].[Na+].[Na+] (centres undefined) | inactive |
| O=P(O)(O)C(Sc1ccc(Cl)cc1)P(=O)(O)O | inactive |
| O=C(CCCN1CCC(C(=O)c2ccc(F)cc2)CC1)c1ccc(F)cc1 | inactive |
| C[C@H]1C[C@H]2[C@@H]3CCC4=CC(=O)C=C[C@]4(C)[C@@]3(F)[C@@H](O)C[C@]2(C)[C@@]1(O)C(=O)CCl | inactive |
| CC#CCC(C)[C@H](O)/C=C/[C@@H]1[C@H]2C/C(=C/CCCC(=O)O)C[C@H]2C[C@H]1O (some centres undefined) | inactive |
| NCCC[C@H](N)C(=O)O | inactive |
| CN1[C@@H]2CCC[C@H]1CC(NC(=O)c1nn(C)c3ccccc13)C2 (some centres undefined) | inactive |
| CS(=O)(=O)NC(=O)CCC/C=C\C[C@H]1C(=O)C[C@@H](O)[C@@H]1/C=C/[C@H](O)COc1ccccc1 | inactive |
| OC[C@@H](O)C(O)[C@H](O)CO | inactive |
| N[C@@H](C(=O)N[C@@H]1C(=O)N2C(C(=O)O)=C(CSc3cn[nH]n3)CS[C@H]12)c1ccc(O)cc1 | inactive |
| CC1(C)S[C@@H]2[C@H](NC(=O)Cc3ccccc3)C(=O)N2[C@H]1C(=O)O | inactive |
| COC(=O)[C@H]1[C@H]2C[C@@H]3c4[nH]c5cc(OC)ccc5c4CCN3C[C@H]2C[C@@H](OC(=O)/C=C/c2cc(OC)c(OC)c(OC)c2)[C@@H]1OC | inactive |
| Cn1nnnc1SCC1=C(C(=O)O)N2C(=O)[C@@H](NC(=O)[C@H](OC=O)c3ccccc3)[C@H]2SC1 | inactive |
| CC(C)(C)CC(=O)OCC(=O)[C@@]12OC(C)(C)O[C@@H]1C[C@H]1[C@@H]3CCC4=CC(=O)C=C[C@]4(C)[C@@]3(F)[C@@H](O)C[C@@]12C | inactive |
| COc1ccc2c(=O)c(C)c(-c3ccccc3)oc2c1CN(C)C | inactive |
| CCOC(=O)COc1ccc2c(C)c(CCN(CC)CC)c(=O)oc2c1 | inactive |
| O=C(O)[C@H](CC(=O)N1C[C@H]2CCCC[C@H]2C1)Cc1ccccc1 | inactive |
| C=C1/C(=C\C=C2/CCC[C@]3(C)[C@@H]([C@H](C)OCCC(C)(C)O)CC[C@@H]23)C[C@@H](O)C[C@@H]1O | inactive |
| N=C(N)c1ccc(OCCCOc2ccc(C(=N)N)cc2Br)c(Br)c1 | inactive |
